# Data as given in PubChem BioAssay AID651558 (National Center for Advancing Translational Sciences (NCATS), 2012).
# Out of some 1,200 compounds screened, about 480 (40%) were called active. Another 29% or so got no clear call; they are omitted. Calls follow the shape of the dose curve; as a rule, active = well fitted inhibition curve with a large enough effect; inconclusive = small, poorly fitted or top-dose-only effect; inactive = no such curve, though single readings can be large or run the other way. This is one part of the list.
# Test: qHTS Assay to Find Inhibitors of Chronic Active B-Cell Receptor Signaling: Hit Validation in Primary Screen; also: nearly all actives have a fitted effect of over 75% in size
# Settings: ABC-DLBCL IkB-luc/CBR ratio luminescence, 4 h; series mostly up to 46.1 µM
# Text: Diffuse large B-cell lymphoma (DLBCL) is the most common category of non-Hodgkin lymphoma, with ~20,000 new cases per year in the United States. DLBCL should be regarded as a collection of different neoplasms. Microarray gene expression analysis has defined two principal types of DLBCL, named for their similarity to normal B cell stages or activation states: a germinal center B-cell (GCB) type, and an activated B-cell (ABC) type. In ABC-DLBCL, a constitutive high-level activity of the NF-kappaB family of transcription factors has been observed (1) and NF-kappaB target genes are more highly expressed in ABC primary tumors than in GCB tumors. Functional studies have shown a constitutive high-level activity of the IkappaB (inhibitor of kappa-B) kinase (IKK) complex. […] Further analysis of DLBCL primary tumors for NF-kappaB target gene expression imply that although CARD11 is required for constitutive IKK activity in all ABC-DLBCL lines, mutations in CARD11 may be the root cause of IKK activation only in lines or tumors with such mutations. In other words, CARD11 mutations may explain NF-kappaB activation in only 10% of ABC-DLBCL cases. […] This process has been termed 'chronic active BCR signaling' (CABS). The goal of this screen is to find small-molecule inhibitors of the CABS pathway found in ABC-DLBCL lines using a cell-based assay that measures IkappaBalpa stability, which has already been extensively validated in the OCI-Ly3 line (PubChem AID:445; REF: 4). […] A cell-sensor assay for I-kappa-B-alpha stabilization has been developed. The assay uses green (CBG68) and red (CBR) emitting beetle luciferases [Chroma-GloTM developed by Promega Corp.] where the green luciferase is fused to IkappaBalpha and the red luciferase is present in its native state. Both luciferase genes are stably present in the TMD8 human ABC DLBCL cell line, but their expression is under the control of tetracycline-inducible promoters. Following the addition of doxycycline to induce expression of the luciferases, the green luminescence in control cultures rises only slowly because the CBG fusion partner IkappaBalpha is targeted by IKK activity for rapid degradation. In contrast, green luminescence rises rapidly in the presence of proteasome inhibitors or IKK inhibitors. The rise in red luminescence of CBR is not affected by proteasome or IKK inhibitors, and serves as normalization for cell number and nonspecific effects. Compounds were screened as a concentration-titration series that ranged from 46 uM to 3 nM. NIH Molecular Libraries Probe Production Network [MLPCN] NIH Chemical Genomics Center [NCGC] MLPCN Grant: R03 DA031086 PI Name: Dr. R. Eric Davis
# Cells were seeded in 1536-well plates at 5000 cells/4uL in IMDM medium containing 0.5% FBS, w/o phenol red, 1% penicillin/streptomycin. Then, 23 nL of compounds or DMSO were delivered to each well using a pin tool. One uL 20ng/ml doxycycline was then dispensed into white solid 1536-well plates and the plates were incubated at 37C/5% C02 in a cell incubator for 4 hrs. Then 4 uL luminescent substrate mix (in-house prepared: 150 mM Tris-Cl, pH 7.6, 3 mM MgCl2, 1% Triton X-100, 5 mM DTT, 0.2 mM CoA, 0.15 mM ATP, 5 mM D-luciferin, final concentrations) was added to each well. The plate was incubated at r.t. for 10-15 min. The plates were measured on a ViewLux plate reader for green luminescence (540/20 nm filter) and red luminescence (618/8 nm filter). The green and red luminescent signals were corrected for red and green luminescence filter overlap using previously determined filter calibration constants (determined using the procedure outlined in the Promega Technical Manual; REF 4). The %Activity was determined from the ratio of corrected green/red luminescent values. MG132 were used as control. Green luminescent and ratio %Activity was determined by normalizing to the difference in signal between basal cells (0% Activity) and cells incubated with 10 uM of the proteasome inhibitor MG-132 (100% Activity). […]
# Potency is read from the fitted curve at half-maximal effect.
row,SMILES,Potency
1,COc1cc(-c2noc(C)c2C#Cc2ccsc2)cc(OC)c1OC,8.2 µM (active)
2,N=C1SCC(=O)N1c1ncc(Cc2cccc(Cl)c2)s1,20.6 µM (active)
3,CCOC(=O)C(C)Oc1cccc2c(=O)n(CC(=O)NCc3ccc4c(c3)OCO4)ccc12 (stereo not given),20.6 µM (active)
4,CCOC(=O)C(NC(=O)N(C)C)(Nc1sc(C)c(CC)c1C#N)C(F)(F)F (stereo not given),inactive
5,Cc1ccc2nc(SCC(=O)Nc3cc(C(F)(F)F)ccc3N3CCOCC3)[nH]c2c1,2.06 µM (active)
6,COc1ccc(C(=O)NN(C)c2nc(C(F)(F)F)nc3ccccc23)cc1,0.291 µM (active)
7,Cc1ccc(C(=O)O)cc1NC(=S)NC(=O)C(c1ccccc1)c1ccccc1,inactive
8,CCCNS(=O)(=O)c1cccc(C(=O)OCc2cc(=O)oc3cc(OC)ccc23)c1,9.2 µM (active)
9,COc1ccc(OC)c(C2CC(=O)c3c([nH]c(C(=O)OC(C)C)c3C)C2)c1 (stereo not given),1.64 µM (active)
10,O=C(/C=C/c1ccc(-c2ccccc2[N+](=O)[O-])o1)c1ccccc1,inactive
11,CC1=Nc2cc(C(=O)NC3CCCCC3)ccc2Sc2ccc(Cl)cc21,2.31 µM (active)
12,NNC(=O)c1[nH]c2ccc(Br)cc2c1-c1ccccc1,inactive
13,CCOC(=O)c1ccccc1NC(=O)Cn1c(-c2nonc2N)nc2ccccc21,2.31 µM (active)
14,CCCN1C(=O)C(=O)c2cc(Cl)ccc21,18.4 µM (active)
15,CCC1=Nc2cc(C(=O)NCCCOC)ccc2Sc2ccccc21,2.06 µM (active)
16,COc1ccccc1NS(=O)(=O)c1cccc(C(=O)N/N=C/c2cn(-c3ccccc3)nc2-c2ccccc2)c1,inactive
17,O=[N+]([O-])c1cc(/C=N/O)ccc1Sc1ccccc1,inactive
18,Oc1[nH]c2ccc(Br)cc2c1N=NC(=S)Nc1ccc(F)cc1,inactive
19,CC(O)c1cccc(-c2ccc(CN3C[C@]4(CO)O[C@@H](CO)C[C@@H]4S3(=O)=O)cc2)c1 (stereo not given in full),inactive
20,COc1cc(Br)cc(/C=C/c2ccc3cccc(O)c3n2)c1O,20.6 µM (active)
21,N#CC1=C(S)N(c2ccc(F)cc2)C(c2ccco2)NC1=O (stereo not given),inactive
22,O=[N+]([O-])c1cc(Cl)c2cccnc2c1O,inactive
23,CSc1nc(SCC(=O)NCc2ccco2)c2c3c(sc2n1)COC(C)(C)C3,20.6 µM (active)
24,Cc1noc(C)c1COc1ccc(CC(=O)NCc2ccccc2)cc1,14.6 µM (active)
25,Oc1ccccc1/C=N/Nc1ccnc(SCc2ccccc2)n1,inactive

row,SMILES,Potency
1,Oc1ccc(-c2nc3cnccn3c2Nc2ccc3c(c2)OCCO3)cc1,23.1 µM (active)
2,COc1ccc(/C=N/NC(=O)CCn2cnc(-c3ccccc3)c2-c2ccccc2)cc1OC,16.4 µM (active)
3,NCCNC(=O)Cc1ccc(NC(=O)Cc2ccc(Nc3ncnc4c3ncn4[C@@H]3O[C@H](CO)[C@@H](O)[C@H]3O)cc2)cc1,0.461 µM (active)
4,O=C(N/N=C/c1ccc(Cl)cc1)c1sccc1OCc1ccc(F)cc1,5.17 µM (active)
5,Oc1ccc(NCc2cccc(OCc3ccccc3)c2)cc1,inactive
6,Cc1cccc(N(C)S(=O)(=O)c2ccc(-c3cnc(C4CC4)o3)cc2)c1,1.84 µM (active)
7,Nc1nc(SCc2nc(-c3ccccc3)no2)[nH]c(=O)c1-c1ccccc1,20.6 µM (active)
8,Cc1ccccc1C(=O)N1CCC(C(=O)N2CCN(Cc3ccc4c(c3)OCO4)CC2)CC1,inactive
9,COc1ccc(N(C(=O)c2ccccc2C)S(=O)(=O)c2cccs2)cc1,5.17 µM (active)
10,O=c1[nH]c(-c2ccccn2)nc2sc(-c3ccccc3)cc12,2.31 µM (active)
11,COc1cc(/C=C/c2ccc3cccc(O)c3n2)cc(Br)c1OC,20.6 µM (active)
12,Cc1ccc(Sc2c(CO)c(-c3ccccc3)nn2C)cc1,5.17 µM (active)
13,CC1=NN(C(N)=S)C(=O)C1N=Nc1ccc(F)cc1 (stereo not given),inactive
14,CN(CC(=O)Nc1ccccc1C(F)(F)F)C(=O)c1ccccc1Sc1ccccc1C#N,inactive
15,COc1ccc(C2CC(c3ccncc3)=NN2c2ccc(S(N)(=O)=O)cc2)cc1 (stereo not given),inactive
16,Cc1ccc(S(=O)(=O)Nc2cccc3ncccc23)s1,4.61 µM (active)
17,CC(C)COc1ccc(C(=O)Nc2cc(S(=O)(=O)N3CCOCC3)ccc2N2CCCC2)cc1,inactive
18,Cc1ccc(C)c(-n2c3nc(=O)[nH]c(=O)c-3cc3cc([N+](=O)[O-])ccc32)c1,inactive
19,COc1cc(OC)cc(C(=O)NCc2ccc3c(c2)CCN3C(=O)c2ccccc2)c1,10.3 µM (active)
20,COc1ccccc1CNS(=O)(=O)c1ccc(-c2cc(C)no2)cc1,13 µM (active)
21,S=C(Nc1ccccn1)c1ccccn1,inactive
22,Cc1ccccc1-c1nc2c3ccccc3nc(=S)n2[nH]1,inactive
23,C[C@]12CCC(=O)C=C1CC[C@@H]1[C@@H]2[C@@H](O)C[C@@]2(C)[C@H]1CC[C@]2(O)C(=O)CO,inactive
24,O=c1cnnc(N/N=C/C2CC=CCC2)[nH]1 (stereo not given),inactive
25,CCOc1ccc2nc(NS(=O)(=O)Cc3ccccc3)sc2c1,inactive
